Assay results reported in PubChem BioAssay (EPA / NIEHS).
Results filed as inconclusive are left out. Calls of active or inactive are those of the source. Rule for the calls, unless noted: active = hit-call score of the fitted dose curve at least 0.9, where 1 is the maximum; inactive = score below 0.9.

Assays:
[1] = biological target: Retinoic acid receptor RXR-alpha (Homo sapiens) (UniProt P19793); test: ATG_RXRa_TRANS: Attagene TRANS-FACTORIAL HepG2 Assay for human Retinoid X Receptor alpha (RXRa) (AID 2283012; active = hit-call score of the fitted dose curve at least 0.9, where 1 is the maximum)
Chain of Retinoic acid receptor RXR-alpha (Homo sapiens) (P19793 whole entry, looked up, the tested form may be a part): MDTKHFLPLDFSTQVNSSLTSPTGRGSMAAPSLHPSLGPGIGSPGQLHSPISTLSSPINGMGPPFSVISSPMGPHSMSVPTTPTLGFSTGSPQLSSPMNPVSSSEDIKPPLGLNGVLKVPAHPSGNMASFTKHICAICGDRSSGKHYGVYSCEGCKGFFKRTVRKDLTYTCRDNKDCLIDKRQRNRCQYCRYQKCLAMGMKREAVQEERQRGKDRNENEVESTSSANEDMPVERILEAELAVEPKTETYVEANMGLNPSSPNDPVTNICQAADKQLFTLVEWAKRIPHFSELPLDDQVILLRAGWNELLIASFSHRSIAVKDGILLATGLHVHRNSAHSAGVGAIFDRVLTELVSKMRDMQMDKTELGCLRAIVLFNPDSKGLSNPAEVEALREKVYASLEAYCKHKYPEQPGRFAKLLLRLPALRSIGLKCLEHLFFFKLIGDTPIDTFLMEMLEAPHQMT
Procedure, shortened: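 Transient transfection of human HepG2 with multiple GAL4-UAS reporter constructs; 24 h compound exposure; total RNA isolated, reverse-transcribed, PCR-amplified, 6-FAM labelled, HpaI-cut, resolved by capillary electrophoresis. Positive-direction fit versus DMSO.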

[2] = biological target: human Retinoid X Receptor beta (RXRb), RXRB (gene 6257) (UniProt P28702); test: ATG_RXRb_TRANS: Attagene TRANS-FACTORIAL HepG2 Assay for human Retinoid X Receptor beta (RXRb) (AID 2283013; active = hit-call score of the fitted dose curve at least 0.9, where 1 is the maximum)
Chain of human Retinoid X Receptor beta (RXRb), RXRB (gene 6257) (P28702 whole entry, looked up, the tested form may be a part): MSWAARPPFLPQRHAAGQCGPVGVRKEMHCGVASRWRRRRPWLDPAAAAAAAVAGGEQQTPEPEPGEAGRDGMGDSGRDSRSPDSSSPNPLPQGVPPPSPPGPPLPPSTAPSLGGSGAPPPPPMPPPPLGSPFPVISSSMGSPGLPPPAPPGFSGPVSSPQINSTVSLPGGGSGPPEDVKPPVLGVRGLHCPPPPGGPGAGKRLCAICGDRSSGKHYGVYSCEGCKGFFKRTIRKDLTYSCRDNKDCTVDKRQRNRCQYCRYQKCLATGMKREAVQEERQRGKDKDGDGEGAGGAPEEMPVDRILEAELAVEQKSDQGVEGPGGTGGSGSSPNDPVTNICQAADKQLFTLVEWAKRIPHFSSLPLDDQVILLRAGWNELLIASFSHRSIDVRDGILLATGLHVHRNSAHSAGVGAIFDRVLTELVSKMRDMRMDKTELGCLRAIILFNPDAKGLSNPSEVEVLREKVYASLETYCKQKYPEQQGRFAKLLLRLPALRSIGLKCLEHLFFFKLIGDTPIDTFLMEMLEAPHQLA
Procedure, shortened: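 Transfect HepG2 with GAL4-UAS multi-reporter constructs (chimeric NR-Gal4, TRANS format); dose compound 24 h; isolate RNA, RT-PCR, FAM primer extension, HpaI digest; quantify by capillary electrophoresis; positive direction vs DMSO.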

[3] = read-out: E-selectin (Homo sapiens) (UniProt P16581); test: BSK_3C_Eselectin: BioMAP Diversity Plus: 3C Assay for Eselectin Biomarker Activity (AID 2283015); settings: primary human endothelial cells (HUVEC); actives raise or lower the signal;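 for outcome: cell surface E-selectin protein quantified by ELISA 24 h after dosing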
Procedure, shortened: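 HUVEC, 3C stimulation; compound exposure 24 h; E-selectin by ELISA; gain- or loss-of-signal fitted bidirectionally vs DMSO baseline.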

[4] = read-out: Interleukin-1 alpha (IL1a), IL1A (gene 3552); test: BSK_BE3C_IL1a: BioMAP Diversity Plus: BE3C Assay for Interleukin-1 alpha (IL1a) Biomarker Activity (AID 2283016); settings: primary human bronchial epithelial cells; actives raise or lower the signal
Procedure, shortened: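 BE3C primary human bronchial epithelium; cpd 24 h; IL-1a by ELISA; bidirectional fit vs DMSO; parallel SRB (0.1% SRB, 10% TCA fix, 560 nm) for cytotoxicity.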

[5] = read-out: Monocyte Chemoattractant Protein-1 (MCP1), CCL2 (gene 6347); test: BSK_3C_MCP1: BioMAP Diversity Plus: 3C Assay for Monocyte Chemoattractant Protein-1 (MCP1) Biomarker Activity (AID 2283017); settings: primary human endothelial cells (HUVEC); actives raise or lower the signal
Procedure, shortened: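 HUVEC, 3C system; 24 h chemical exposure; MCP-1 by ELISA; bidirectional curve fit vs DMSO baseline.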

[6] = read-out: Monocyte Chemoattractant Protein-1 (MCP1), CCL2 (gene 6347); test: BSK_4H_MCP1: BioMAP Diversity Plus: 4H Assay for Monocyte Chemoattractant Protein-1 (MCP1) Biomarker Activity (AID 2283018); settings: primary human endothelial cells (HUVEC); actives raise or lower the signal
Procedure, shortened: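 ELISA read-out of MCP-1 from human vascular endothelial primary cells taken at 24 hours after compound exposure. Activity was fitted in both directions relative to DMSO, which served as negative control.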

[7] = read-out: Human Leukocyte Antigen - DR isotype (HLADR), HLA-DRA (gene 3122); test: BSK_3C_HLADR: BioMAP Diversity Plus: 3C Assay for Human Leukocyte Antigen - DR isotype (HLADR) Biomarker Activity (AID 2283019); settings: primary human endothelial cells (HUVEC); actives raise or lower the signal;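 for outcome: ELISA of cell-surface HLA-DR on HUVEC 24 h after dosing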
Procedure, shortened: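 HUVEC, 3C stimulation, 24 h post-dose; HLA-DR by ELISA; bidirectional curve fit vs DMSO baseline; gain or loss of signal scored.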

[8] = read-out: Interleukin-8 (IL8), CXCL8 (gene 3576); test: BSK_3C_IL8: BioMAP Diversity Plus: 3C Assay for Interleukin-8 (IL8) Biomarker Activity (AID 2283020); settings: primary human endothelial cells (HUVEC); actives raise or lower the signal
Procedure, shortened: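 ELISA read-out of IL-8 from human umbilical vein endothelium, measured 24 h after chemical dosing. Activity is expressed relative to DMSO negative control, with both increases and decreases fitted.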

[9] = read-out: Monokine induced gamma interferon (MIG), CXCL9 (gene 4283); test: BSK_3C_MIG: BioMAP Diversity Plus: 3C Assay for Monokine induced gamma interferon (MIG) Biomarker Activity (AID 2283021); settings: primary human endothelial cells (HUVEC); actives raise or lower the signal;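 for AC50: MIG protein level measured by immunoassay in the treated endothelial cultures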
Procedure, shortened: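 Read-out is ELISA detection of MIG on human umbilical vein endothelial cells, taken 24 h after dosing. Gain or loss of signal was scored relative to DMSO controls using bidirectional curve fitting.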

[10] = BSK_3C_SRB: Viability Assessment in the BioMAP Diversity Plus: 3C Assay (AID 2283023); settings: primary human endothelial cells (HUVEC);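 note: fitted both ways against DMSO so a hit may be signal rise or drop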
Procedure, shortened: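 HUVEC, 24 h post-dose; 10% TCA fix, 0.1% SRB stain, A560 nm. Bidirectional curve fit vs DMSO negative control.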

[11] = read-out: Matrix Metallopeptidase 1 (MMP1), MMP1 (gene 4312); test: BSK_BE3C_MMP1: BioMAP Diversity Plus: BE3C Assay for Matrix Metallopeptidase 1 (MMP1) Biomarker Activity (AID 2283024); settings: primary human bronchial epithelial cells; actives raise or lower the signal
Procedure, shortened: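 Human bronchial epithelial cells (BE3C system) exposed to compound for 24 h; MMP1 then quantified by ELISA. Activity was fitted in both directions relative to DMSO.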

[12] = BSK_3C_Vis: BioMAP Diversity Plus: 3C Assay for Morphology Visualization (AID 2283025); settings: primary human endothelial cells (HUVEC);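 note: fitted both ways so gain or loss versus DMSO counts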;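 for AC50: light microscopy image of cell morphology used as background control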
Procedure, shortened: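 Chemicals were added to primary human umbilical vein endothelium, cells were incubated 24 h, and morphology was then visualized by light microscopy. Gain or loss of signal was fitted bidirectionally relative to DMSO.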

[13] = read-out: Pselectin, SELP (gene 6403); test: BSK_4H_Pselectin: BioMAP Diversity Plus: 4H Assay for Pselectin Biomarker Activity (AID 2283026); settings: primary human endothelial cells (HUVEC); actives raise or lower the signal
Procedure, shortened: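 ELISA read-out of P-selectin on human umbilical vein endothelium after 24 h of dosing. Values derive from bidirectional fitting relative to DMSO. Parallel SRB protein staining flagged overt cytotoxicity.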

[14] = BSK_BE3C_SRB: Viability Assessment in the BioMAP Diversity Plus: BE3C Assay (AID 2283028); settings: primary human bronchial epithelial cells;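 for AC50: fitted both ways so AC50 may mark signal gain or loss versus DMSO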
Procedure, shortened: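 Primary human bronchial epithelium; chemical dosing, 24 h; 10% TCA fix, 0.1% SRB stain, A560; bidirectional fit vs DMSO baseline.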

[15] = read-out: Thrombomodulin, THBD (gene 7056); test: BSK_3C_Thrombomodulin: BioMAP Diversity Plus: 3C Assay for Thrombomodulin Biomarker Activity (AID 2283029); settings: primary human endothelial cells (HUVEC); actives raise or lower the signal
Procedure, shortened: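 Read-out is ELISA of thrombomodulin on human umbilical vein endothelium 24 h after chemical dosing. Gain or loss of signal is scored relative to DMSO. Overt cytotoxicity is checked in parallel cultures by sulforhodamine B staining.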

[16] = read-out: Urokinase-type plasminogen activator receptor (uPAR), PLAUR (gene 5329); test: BSK_4H_uPAR: BioMAP Diversity Plus: 4H Assay for Urokinase-type plasminogen activator receptor (uPAR) Biomarker Activity (AID 2283030); settings: primary human endothelial cells (HUVEC); actives raise or lower the signal
Procedure, shortened: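 HUVEC, 24 h post-dose; uPAR by ELISA; bidirectional fit vs DMSO baseline.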

[17] = read-out: Vascular endothelial growth factor receptor 2 (Homo sapiens) (UniProt P35968); test: BSK_4H_VEGFRII: BioMAP Diversity Plus: 4H Assay for Vascular endothelial growth factor receptor 2 (VEGFR2) Biomarker Activity (AID 2283031); settings: primary human endothelial cells (HUVEC); actives raise or lower the signal;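 for AC50: cell-surface VEGFR2 protein level quantified by ELISA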
Procedure, shortened: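 HUVEC (human primary), 4H system; 24 h post-dose; VEGFRII by ELISA; bidirectional curve fit vs DMSO baseline; gain or loss of signal scored.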

[18] = biological target: human Vitamin D Receptor (VDR), VDR (gene 7421) (UniProt P11473); test: ATG_VDR_TRANS: Attagene TRANS-FACTORIAL HepG2 Assay for human Vitamin D Receptor (VDR) (AID 2283022; active = hit-call score of the fitted dose curve at least 0.9, where 1 is the maximum)
Chain of human Vitamin D Receptor (VDR), VDR (gene 7421) (P11473 whole entry, looked up, the tested form may be a part): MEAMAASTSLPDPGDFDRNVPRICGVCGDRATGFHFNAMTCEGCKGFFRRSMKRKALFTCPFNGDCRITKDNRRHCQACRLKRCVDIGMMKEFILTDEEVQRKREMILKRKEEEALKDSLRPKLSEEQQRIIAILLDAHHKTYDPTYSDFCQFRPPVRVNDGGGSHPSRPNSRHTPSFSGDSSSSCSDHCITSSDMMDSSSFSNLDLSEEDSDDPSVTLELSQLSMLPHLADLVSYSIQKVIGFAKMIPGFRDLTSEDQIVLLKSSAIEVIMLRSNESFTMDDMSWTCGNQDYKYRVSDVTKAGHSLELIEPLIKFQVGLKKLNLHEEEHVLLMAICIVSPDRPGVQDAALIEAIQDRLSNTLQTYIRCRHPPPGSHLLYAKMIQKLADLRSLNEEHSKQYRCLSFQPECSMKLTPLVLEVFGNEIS
Procedure, shortened: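 RT-PCR/capillary electrophoresis read-out of reporter mRNA induction in transiently transfected HepG2; 24 h dosing; chimeric NR-Gal4 (TRANS format); gain-of-signal fit against DMSO baseline.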

[19] = BSK_4H_SRB: Viability Assessment in the BioMAP Diversity Plus: 4H Assay (AID 2283027); settings: primary human endothelial cells (HUVEC);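 note: cells exposed to compound for 24 h before staining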;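 for AC50: curves fitted both ways versus DMSO so AC50 may be loss or gain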
Procedure, shortened: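 Absorbance at 560 nm of SRB-stained total protein served as the viability read-out in confluent primary human umbilical vein endothelium 24 h after chemical treatment. Curves were fitted bidirectionally against DMSO as negative control.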

[20] = biological target: human Thyroid Receptor alpha (THRa1), THRA (gene 7067) (UniProt P10827); test: ATG_THRa1_TRANS: Attagene TRANS-FACTORIAL HepG2 Assay for human Thyroid Receptor alpha (THRa1) (AID 2283014; active = hit-call score of the fitted dose curve at least 0.9, where 1 is the maximum)
Chain of human Thyroid Receptor alpha (THRa1), THRA (gene 7067) (P10827 whole entry, looked up, the tested form may be a part): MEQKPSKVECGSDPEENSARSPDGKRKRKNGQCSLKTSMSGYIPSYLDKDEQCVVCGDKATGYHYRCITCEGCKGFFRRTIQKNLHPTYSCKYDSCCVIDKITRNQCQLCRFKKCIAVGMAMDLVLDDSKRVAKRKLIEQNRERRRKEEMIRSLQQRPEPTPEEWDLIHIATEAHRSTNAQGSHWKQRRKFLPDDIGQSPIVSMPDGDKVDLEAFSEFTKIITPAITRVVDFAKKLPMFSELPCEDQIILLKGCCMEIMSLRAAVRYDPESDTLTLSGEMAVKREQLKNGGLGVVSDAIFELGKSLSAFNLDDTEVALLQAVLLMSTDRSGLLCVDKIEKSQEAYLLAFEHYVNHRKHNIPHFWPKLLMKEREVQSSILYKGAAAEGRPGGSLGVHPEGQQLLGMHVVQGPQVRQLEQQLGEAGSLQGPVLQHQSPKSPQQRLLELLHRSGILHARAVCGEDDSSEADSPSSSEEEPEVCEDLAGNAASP
Procedure, shortened: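 Transient HepG2 transfection, NR-Gal4 chimera driving GAL4-UAS reporters; 24 h compound exposure; total RNA, oligo(dT) RT, PCR, fluorescent primer extension, capillary electrophoresis. Upward direction vs DMSO control.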

Chain of E-selectin (Homo sapiens) (P16581 whole entry, looked up): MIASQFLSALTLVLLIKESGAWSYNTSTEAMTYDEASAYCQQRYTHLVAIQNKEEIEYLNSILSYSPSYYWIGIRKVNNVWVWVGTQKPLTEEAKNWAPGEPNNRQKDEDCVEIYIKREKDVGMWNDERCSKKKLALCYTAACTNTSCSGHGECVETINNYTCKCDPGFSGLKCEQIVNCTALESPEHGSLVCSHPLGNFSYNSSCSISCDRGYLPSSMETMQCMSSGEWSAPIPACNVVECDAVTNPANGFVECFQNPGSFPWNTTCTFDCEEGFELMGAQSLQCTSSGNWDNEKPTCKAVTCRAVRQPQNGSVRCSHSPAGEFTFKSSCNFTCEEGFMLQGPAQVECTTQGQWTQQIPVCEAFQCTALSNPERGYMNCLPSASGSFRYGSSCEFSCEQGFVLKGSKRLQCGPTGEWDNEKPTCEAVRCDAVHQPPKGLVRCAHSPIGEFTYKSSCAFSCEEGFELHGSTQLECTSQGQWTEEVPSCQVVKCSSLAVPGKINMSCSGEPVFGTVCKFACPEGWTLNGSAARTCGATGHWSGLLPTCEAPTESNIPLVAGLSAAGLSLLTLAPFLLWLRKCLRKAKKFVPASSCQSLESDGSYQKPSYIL

Nc1nc(Cl)nc2c1ncn2[C@H]1C[C@H](O)[C@@H](CO)O1
outcome [1]: inactive | outcome [2]: inactive | outcome [3]: inactive | outcome [4]: inactive | outcome [5]: inactive | outcome [6]: inactive | outcome [7]: inactive | outcome [8]: inactive | outcome [9]: inactive | outcome [10]: inactive | outcome [11]: inactive | AC50 [12]: 38.6 µM (active) | outcome [13]: inactive | outcome [14]: inactive | outcome [15]: inactive | AC50 [16]: 18.5 µM (active) | AC50 [17]: 2.65 µM (active)

CN(C)CCCN1c2ccccc2Sc2ccc(Cl)cc21
outcome [1]: inactive | AC50 [3]: 33 µM (active) | AC50 [4]: 31.1 µM (active) | AC50 [5]: 30.4 µM (active) | AC50 [6]: 4.5 µM (active) | AC50 [7]: 29.1 µM (active) | AC50 [8]: 20 µM (active) | AC50 [9]: 32.2 µM (active) | outcome [18]: inactive | AC50 [11]: 32.9 µM (active) | AC50 [13]: 35.9 µM (active) | AC50 [19]: 26 µM (active) | AC50 [14]: 39 µM (active) | outcome [15]: inactive | AC50 [16]: 12.2 µM (active) | outcome [17]: inactive

CCCCCCCC(=O)OC
outcome [2]: inactive | outcome [20]: inactive | outcome [3]: inactive | outcome [4]: inactive | outcome [5]: inactive | outcome [6]: inactive | outcome [7]: inactive | outcome [8]: inactive | outcome [9]: inactive | outcome [18]: inactive | outcome [10]: inactive | outcome [11]: inactive | outcome [12]: inactive | outcome [13]: inactive | outcome [19]: inactive | outcome [14]: inactive | outcome [15]: inactive | outcome [16]: inactive | outcome [17]: inactive

CCCCCCC(CCCCCCCCCCC(=O)OCC(COC(C)=O)OC(C)=O)OC(C)=O (stereo not drawn)
AC50 [2]: 50 µM (active) | outcome [20]: inactive | outcome [3]: inactive | AC50 [4]: 12.3 µM (active) | outcome [5]: inactive | outcome [6]: inactive | outcome [7]: inactive | outcome [8]: inactive | outcome [9]: inactive | outcome [18]: inactive | outcome [10]: inactive | outcome [11]: inactive | outcome [12]: inactive | outcome [13]: inactive | outcome [14]: inactive | outcome [15]: inactive | outcome [16]: inactive | outcome [17]: inactive

S=c1[nH]c2ccccc2s1
outcome [1]: inactive | outcome [3]: inactive | outcome [4]: inactive | outcome [5]: inactive | outcome [6]: inactive | outcome [7]: inactive | outcome [8]: inactive | outcome [9]: inactive | outcome [18]: inactive | outcome [10]: inactive | outcome [11]: inactive | outcome [12]: inactive | outcome [13]: inactive | outcome [19]: inactive | outcome [14]: inactive | outcome [15]: inactive | outcome [16]: inactive | outcome [17]: inactive

CCCCC(CC)COC(=O)CCCCCCCC(=O)OCC(CC)CCCC (stereo not drawn)
outcome [1]: inactive | outcome [2]: inactive | outcome [3]: inactive | outcome [4]: inactive | outcome [5]: inactive | outcome [6]: inactive | outcome [7]: inactive | outcome [8]: inactive | outcome [9]: inactive | outcome [10]: inactive | outcome [11]: inactive | outcome [12]: inactive | outcome [13]: inactive | outcome [19]: inactive | outcome [14]: inactive | outcome [15]: inactive | outcome [16]: inactive | outcome [17]: inactive

COc1ccc(C(=O)Nc2nc3ccccc3c(NCc3ccccc3)c2C#N)cc1
outcome [1]: inactive | outcome [2]: inactive | outcome [3]: inactive | outcome [4]: inactive | outcome [5]: inactive | outcome [6]: inactive | outcome [7]: inactive | outcome [8]: inactive | outcome [9]: inactive | AC50 [10]: 8.6 µM (active) | AC50 [11]: 7.48 µM (active) | AC50 [12]: 39 µM (active) | outcome [13]: inactive | outcome [14]: inactive | outcome [15]: inactive | outcome [16]: inactive | outcome [17]: inactive
